Test results taken from PubChem BioAssay AID624297 (National Center for Advancing Translational Sciences (NCATS), 2012).
About 6,200 (1.8%) of roughly 340,000 compounds were called active. Where a call stands in place of a potency, no number is given. Roughly 10% stayed inconclusive and do not appear here. Only a selection was taken, and actives are over-represented in it overall. A number with no mark means an inactive call. The call rests on the fitted dose curve; in most records, active means well fitted activation curve with a large enough effect; inconclusive means small, poorly fitted or top-dose-only effect; inactive means no such curve, though single readings can be large or run the other way.
Potency means the concentration at half of the fitted maximal effect.

Experiment: A quantitative high throughput screen for small molecules that induce DNA re-replication in SW480 colon adenocarcinoma cells. Further: nearly all actives have a fitted effect of over 55% in size.
Conditions: Hoechst DNA content imaging, 48 h; series mostly up to 46.1 µM
In short: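 Quantitative HTS format with DMSO vehicle controls; 48 hr drug incubation at 37 C, then 40 min Hoechst staining and scanning imager measurement at 405 nm excitation.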
For `Cc1cccc(NC(=O)C2CCN(S(=O)(=O)c3cccc4cccnc34)CC2)c1`, the Potency was “inactive”. In the case of `O=C(Nc1ccc(C2CC2(Cl)Cl)cc1)c1cccc([N+](=O)[O-])c1` (stereo not drawn), the Potency is reported as “inactive”. With `CCCn1nc(NS(=O)(=O)c2ccc(F)cc2)c2cc3ccccc3nc21` the Potency was “inactive”. With `CC(=O)/C(=N\Nc1ccc(Cl)cc1Cl)Sc1cccc2cccnc12` the Potency was 6.51 µM (active). In the case of `CCN1CCN(C(c2cccnc2)c2cc(Cl)c3cccnc3c2O)CC1` (stereo not drawn), the Potency is reported as 20.6 µM (active). With `COc1ccc(C(CNC(=O)COc2ccccc2OC)N2CCCCC2)cc1` (stereo not drawn) the Potency was “inactive”. For `COc1ccc(CCNC(=O)C(Sc2ccccn2)c2ccccc2)cc1OC` (stereo not drawn), the Potency was “inactive”. With `O=[N+]([O-])c1ccc(N=NNc2ccc([N+](=O)[O-])cc2)cc1` the Potency was “inactive”. For `Cc1ccc(S(=O)(=O)N2CCN(C(=O)COC(=O)CNC(=O)c3ccc(C(C)(C)C)cc3)CC2)c(C)c1`, the Potency was “inactive”. For `CN(C(=O)COC(=O)Cc1ccccc1[N+](=O)[O-])C1CCS(=O)(=O)C1` (stereo not drawn), the Potency was “inactive”. In the case of `COC(=O)C1CC2=C(CC(C)(C)CC2=O)N(c2ccccc2)C1=O` (stereo not drawn), the Potency is reported as “inactive”. In the case of `O=C(NCCN1CCOCC1)c1cc(-c2cccs2)nc2ccccc12`, the Potency is reported as “inactive”. For `CC(NC(=O)C(=O)N/N=C/c1ccc(Cl)cc1)c1ccccc1` (stereo not drawn), the Potency was “inactive”. With `Cc1cc(-c2ccc(C)c(S(=O)(=O)NC(C)Cc3ccco3)c2)on1` (stereo not drawn) the Potency was “inactive”. For `CCCCN1C(=O)/C(=C2/C=CC=CN2C)SC1=S`, the Potency was “inactive”. In the case of `COc1ccc(C2CC(c3cccs3)=NN2C(=O)CCC(=O)O)cc1OC` (stereo not drawn), the Potency is reported as “inactive”. With `CC[C@@]1(C(=O)OC)N[C@H](CN(C)C(C)=O)[C@@H]2C(=O)N(C)C(=O)[C@@H]21` the Potency was “inactive”. With `Cc1cc(C(=O)N/N=C/c2cc([N+](=O)[O-])cc(C)c2O)n[nH]1` the Potency was “inactive”. For `Oc1ccccc1C1=NN(c2ccccc2)C(c2ccccc2)C1` (stereo not drawn), the Potency was 8.2 µM (active). With `Cc1cccc(CSc2nnc(NC(=O)CSc3nnc(C)s3)s2)c1` the Potency was “inactive”. With `CCCCN1CC(COc2ccccc2)Oc2cccc(F)c2S1(=O)=O` (stereo not drawn) the Potency was “inactive”. With `Nc1ncnc2c1ncn2[C@@H]1O[C@H](CNS(=O)(=O)c2ccc(-c3ccno3)s2)[C@@H](O)[C@H]1O` the Potency was “inactive”. For `Cc1cc([N+](=O)[O-])c(=O)[nH]c1C`, the Potency was “inactive”. For `Cc1cc(C)nc(Nc2cc([N+](=O)[O-])ccc2C)n1`, the Potency was “inactive”. For `NN=C(NN=Cc1ccccc1)c1ccccc1`, the Potency was “inactive”. For `CC1CCN(C2=NC(=O)/C(=C/c3ccc(O)cc3)S2)CC1`, the Potency was “inactive”. With `COc1ccc2c(c1OC)C(=O)OC2Nc1nc(-c2ccccc2)cs1` (stereo not drawn) the Potency was 6.51 µM (active). For `CN(C)c1ccc(CSc2ccccc2)cc1`, the Potency was “inactive”. In the case of `O=C1COc2ccc(C(=O)CSc3ccc(Br)cc3)cc2N1`, the Potency is reported as “inactive”. With `COC(=O)[C@]1(Cc2ccccc2)N[C@H](CN(C)S(=O)(=O)c2ccc(OC(F)(F)F)cc2)[C@@H]2C(=O)N(Cc3ccccc3)C(=O)[C@@H]21` the Potency was “inactive”. In the case of `O=C(OCCOc1ccccc1Cl)c1cc(S(=O)(=O)N2CCCCC2)ccc1N1CCOCC1`, the Potency is reported as “inactive”. For `Cn1c(=O)[nH]c2c(c(C(=O)O)nn2C)c1=O`, the Potency was “inactive”. For `COc1ccc(CNC(=O)CN2C(=O)c3ccccc3S2(=O)=O)cc1`, the Potency was “inactive”. With `CN1CN(C)c2ccc([N+](=O)[O-])c3cccc1c23` the Potency was “inactive”. For `COc1cc(/C=C2/SC(=S)N(Cc3ccccc3)C2=O)cc(OC)c1O`, the Potency was “inactive”. For `Cc1ccc(S(=O)(=O)CCC(=O)OCC(=O)N(C)Cc2ccccc2)cc1`, the Potency was “inactive”. For `Cc1cc(C(=O)N/N=C/c2ccc(N3CCOCC3)cc2)c(C)o1`, the Potency was “inactive”. With `COc1ccccc1NC(=O)C1=C(C)Nc2nc3ccccc3n2C1c1cccs1` (stereo not drawn) the Potency was 4.11 µM (active). For `CCOc1ccc(-n2c(SCC(=O)Nc3cc(C(=O)O)ccc3Cl)nc3ccccc3c2=O)cc1`, the Potency was “inactive”. With `CCC(=O)NC(Nc1nc2ccc(C)cc2s1)(C(=O)OC)C(F)(F)F` (stereo not drawn) the Potency was “inactive”. With `O=C(c1[nH]ncc1-c1ccc(Cl)cc1)C1CO1` (stereo not drawn) the Potency was 16.4 µM (active). With `Cc1c(C(=O)N2CCCc3ccccc32)oc2ccccc12` the Potency was “inactive”. For `Cc1nc(N)nc(Cl)c1CCC1OCCO1`, the Potency was “inactive”. With `Cn1cncc1COC(=O)c1ccc(Cl)cc1` the Potency was “inactive”. For `CC(=O)Nc1ccc(C(=O)Nc2cc(S(=O)(=O)N3CCOCC3)ccc2N2CCOCC2)cc1`, the Potency was “inactive”. With `C=CCN(CC=C)S(=O)(=O)c1ccc(C(=O)Nc2sc3c(c2C(N)=O)CCCCC3)cc1` the Potency was 9.2 µM (active). For `COc1ccc(C)c(Cn2c(-c3nonc3N)nc3ccccc32)c1`, the Potency was 5.17 µM (active). With `O=C(Nc1ccc(Sc2ccc(Br)cc2)cc1)c1ccco1` the Potency was “inactive”. For `CCc1nnc(NC(=O)CCCSc2nc3ccccc3[nH]2)s1`, the Potency was “inactive”. With `O=C1c2ccccc2C(=O)C1C(=O)C1CC1` the Potency was “inactive”. For `COc1cccc(/C=N/NC(=O)c2[nH]nc3c2CCc2ccccc2-3)c1O`, the Potency was 3.26 µM (active). For `O=C(CNS(=O)(=O)c1ccc2c(c1)OCCCO2)N1CCN(c2ccc(F)cc2)CC1`, the Potency was “inactive”. For `COc1cc(/C=C(\C#N)c2nc3ccccc3[nH]2)ccc1O`, the Potency was “inactive”. For `COc1ccc(NS(=O)(=O)c2ccc(C(=O)Nc3c(C)n(C)n(-c4ccccc4)c3=O)cc2)cc1`, the Potency was 6.51 µM (active). In the case of `CCOC(=O)N1CCN(C(=O)c2ccccc2N(Cc2ccccc2)S(=O)(=O)c2ccc(OC)cc2)CC1`, the Potency is reported as 14.6 µM (active). For `COC(=O)C1CCN(C(=O)COC(=O)c2cc(S(=O)(=O)N3CCOCC3)ccc2C)CC1`, the Potency was “inactive”. With `CCCC(CNC(=O)COC(=O)C1=NNC(=O)CC1)c1ccc(Cl)cc1Cl` (stereo not drawn) the Potency was “inactive”. With `COc1ccc(C(C[N+](=O)[O-])n2nc(C)cc2C)cc1` (stereo not drawn) the Potency was 5.8 µM (active). For `O=C1NC(c2ccccc2)Cc2ccncc21` (stereo not drawn), the Potency was “inactive”. For `COc1ccc(CC(=O)Nc2ccc(C(=O)NC(C)(C)C)cc2)cc1`, the Potency was “inactive”. For `CCOC(=O)N1CCN(S(=O)(=O)c2ccc(OC)cc2)CC1`, the Potency was “inactive”. For `CCC(CO)Oc1cc(NC(=O)c2cccc(F)c2)c2ncn(C(C)C)c2c1` (stereo not drawn), the Potency was “inactive”. In the case of `Cc1cc(-c2n[nH]c(=S)n2/N=C/C(Br)=C/c2ccccc2)n[nH]1`, the Potency is reported as 6.51 µM (active). For `O=C(CN1CCN(c2ccccc2O)CC1)NC(=O)NCc1ccccc1`, the Potency was “inactive”. With `CC(C)C(=O)N1CCN(c2nc(-c3ccccc3)c3c(c2C#N)CC(C)(C)OC3)CC1` the Potency was “inactive”. With `CN(C)c1ccc(C2N(C)C(=O)c3ccccc3N2C)cc1` (stereo not drawn) the Potency was “inactive”. In the case of `COc1ccccc1-n1c(CNC(=O)c2ccccc2)nnc1SCC(=O)Nc1nnc(C)s1`, the Potency is reported as “inactive”. With `Oc1ccc(N=Cc2sc3ccccc3c2Cl)cc1` the Potency was 9.2 µM (active). In the case of `CC(C)N(C(=O)[C@H]1C[C@H](CC(=O)NC(C)(C)C)C(=O)N2CCc3c([nH]c4ccc(Cl)cc34)[C@]12C)C(C)C`, the Potency is reported as “inactive”. In the case of `N#C/C(=C(/O)COC(=O)COc1ccc(Cl)cc1)c1nc2ccccc2[nH]1`, the Potency is reported as 29.1 µM (active). In the case of `COc1cc(C(=O)OCc2cc(=O)n3ccsc3n2)ccc1OC(C)C`, the Potency is reported as “inactive”. With `O=C(COc1cccnc1[N+](=O)[O-])Nc1ccc(Cl)cc1F` the Potency was “inactive”. For `COc1ccc(/C=C(\NC(=O)c2ccc(OC)c(OC)c2)C(=O)NCCc2c[nH]c3ccccc23)cc1`, the Potency was “inactive”. With `CCOc1ccc(N(C(=O)c2snc(C(N)=O)c2N)C(C(=O)NCC2CCCO2)c2c[nH]c3ccccc23)cc1` (stereo not drawn) the Potency was “inactive”. In the case of `CC1Cc2ccccc2N1S(=O)(=O)c1cccc(C(=O)OCC(=O)N2CCOCC2)c1` (stereo not drawn), the Potency is reported as “inactive”. With `O=C(CSc1cccc2cccnc12)N/N=C/c1cccnc1` the Potency was 7.31 µM (active). In the case of `OCCN1CCN(CCO)C1=S`, the Potency is reported as “inactive”. Work on `CN(C(=O)c1cccc(NC(=O)Cc2cccc(NC(=O)C3CCCN(C(=O)C4CC4)C3)c2)c1)C1CCC1` (stereo not drawn) yielded a re-replication activation of 3.52% [at 9.22 µM].
